According to PMC4336329 (PLoS ONE, 2015):
In all, about 310,000 compounds went through this assay and about 14,000 (4.5%) showed an effect of 50% or more. The effect is printed as a negative number. The entries come from a sample that favours strong results as a whole.
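Note: peak tail current of the secondary pulse compared with the same well before compound.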

The compounds below were run against human ether-à-go-go-related gene (hERG) potassium channel (human, UniProt Q12809) (assay: primary screen, population patch clamp on CHO cells stably expressing hERG; higher = less effect of the substance).
Chain of human ether-à-go-go-related gene (hERG) potassium channel (Q12809 whole entry, looked up): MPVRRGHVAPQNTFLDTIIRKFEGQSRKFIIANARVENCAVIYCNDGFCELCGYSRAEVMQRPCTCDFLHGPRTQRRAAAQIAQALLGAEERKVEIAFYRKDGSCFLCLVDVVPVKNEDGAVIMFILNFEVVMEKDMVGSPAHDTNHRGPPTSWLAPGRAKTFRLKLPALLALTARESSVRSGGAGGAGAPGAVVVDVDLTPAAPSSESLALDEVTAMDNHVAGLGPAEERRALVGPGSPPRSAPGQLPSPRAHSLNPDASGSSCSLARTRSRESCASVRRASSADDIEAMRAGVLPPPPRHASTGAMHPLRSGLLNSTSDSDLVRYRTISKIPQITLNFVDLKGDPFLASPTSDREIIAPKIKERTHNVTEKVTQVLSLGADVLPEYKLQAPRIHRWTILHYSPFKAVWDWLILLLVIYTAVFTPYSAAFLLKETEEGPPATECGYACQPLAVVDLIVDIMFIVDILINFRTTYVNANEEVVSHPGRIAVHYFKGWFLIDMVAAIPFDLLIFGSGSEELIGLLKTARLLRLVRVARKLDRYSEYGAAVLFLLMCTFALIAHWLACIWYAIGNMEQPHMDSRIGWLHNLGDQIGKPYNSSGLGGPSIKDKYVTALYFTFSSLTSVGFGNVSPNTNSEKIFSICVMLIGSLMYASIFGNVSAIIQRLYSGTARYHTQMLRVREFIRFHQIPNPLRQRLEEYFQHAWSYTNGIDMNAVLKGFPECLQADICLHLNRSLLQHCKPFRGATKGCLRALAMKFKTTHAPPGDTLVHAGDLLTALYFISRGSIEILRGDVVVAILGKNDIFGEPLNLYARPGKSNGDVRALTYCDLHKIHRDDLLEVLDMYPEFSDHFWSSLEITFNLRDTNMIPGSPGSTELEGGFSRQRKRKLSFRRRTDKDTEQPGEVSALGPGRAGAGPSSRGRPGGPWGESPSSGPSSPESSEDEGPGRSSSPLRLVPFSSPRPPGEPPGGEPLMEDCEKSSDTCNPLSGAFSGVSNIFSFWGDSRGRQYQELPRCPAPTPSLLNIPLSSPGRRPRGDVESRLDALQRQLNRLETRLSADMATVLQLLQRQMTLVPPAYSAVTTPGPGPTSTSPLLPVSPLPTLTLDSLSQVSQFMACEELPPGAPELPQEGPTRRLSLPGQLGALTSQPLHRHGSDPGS
For `O=C(CNCc1ccccn1)Nc1cc(C(F)(F)F)ccc1N1CCOCC1.O=C(O)C(=O)O`, the “hERG current change (%, negative = inhibition) at 10uM” value was -57.5%.
In the case of `CCOc1ccc(CNc2ccc(S(N)(=O)=O)cc2)cc1`, the “hERG current change (%, negative = inhibition) at 10uM” value is reported as -6.78%.
In the case of `CC(=O)c1cccc(CN2CCCC(C(=O)Nc3cccc(-n4cccn4)c3)C2)c1` (stereo not drawn), the “hERG current change (%, negative = inhibition) at 10uM” value is reported as -23.9%.
`COc1ccc(CN2CCC(C(=O)Nc3ccc(Oc4ccccc4)nc3)CC2)cc1F` was tested, and the “hERG current change (%, negative = inhibition) at 10uM” value was -71.6%.
`c1ccc(-n2c(Cc3cccnc3)nc3cnccc32)cc1` was tested, and the “hERG current change (%, negative = inhibition) at 10uM” value was -50.5%.
In the case of `Cc1ccnc(NC(=S)NC(=O)c2ccco2)c1`, the “hERG current change (%, negative = inhibition) at 10uM” value is reported as -10.3%.
With `CCc1nnc(NC(=O)CN2C(=O)c3ccccc3S2(=O)=O)s1` the “hERG current change (%, negative = inhibition) at 10uM” value was 10.7%.
With `C[C@@H]1CCC2[C@](C)(CO)[C@@H](O)CC[C@]2(C)[C@@]12CCC(CO)(CCO)O2` (stereo partly drawn) the “hERG current change (%, negative = inhibition) at 10uM” value was 26.8%.
In the case of `Fc1ccc(CSc2nnc3ccc(-c4ccncc4)nn23)cc1`, the “hERG current change (%, negative = inhibition) at 10uM” value is reported as -70.1%.
`CNC(=O)COc1ccc2oc3c(c2c1)CCCC3` was tested, and the “hERG current change (%, negative = inhibition) at 10uM” value was 9.14%.
In the case of `CCOc1cc(/C=N/NC(=O)CN2CCCCC2)ccc1OCc1ccccc1`, the “hERG current change (%, negative = inhibition) at 10uM” value is reported as -59.9%.
`CCOc1cc(CNc2ccc3c(c2)CCC3)ccc1OC` was tested, and the “hERG current change (%, negative = inhibition) at 10uM” value was -8.96%.
With `Cc1cc(C)cc(NC(=O)COc2coc(CN3CCc4ccccc43)cc2=O)c1` the “hERG current change (%, negative = inhibition) at 10uM” value was 2.85%.
`CN(C)CCNC(=O)c1nn(C)c2c1CCc1ccccc1-2` was tested, and the “hERG current change (%, negative = inhibition) at 10uM” value was -12.4%.
With `Cc1cc(C)cc(NC(=S)NCc2ccc3c(c2)OCO3)c1` the “hERG current change (%, negative = inhibition) at 10uM” value was -8.9%.
For `NC(=O)C1CCN(CC(=O)Nc2cc(Cl)ccc2Oc2ccccc2)CC1`, the “hERG current change (%, negative = inhibition) at 10uM” value was -67%.
For `CCCCn1c(=N)n(CC(O)c2ccccc2)c2ccccc21.Cl` (stereo not drawn), the “hERG current change (%, negative = inhibition) at 10uM” value was -64.9%.
For `CCOC(=O)c1c(C)n(C)c2ccc(O)c(CN(CC)CC)c12.Cl`, the “hERG current change (%, negative = inhibition) at 10uM” value was -20%.
For `O=C(Cn1cnc2c(nnn2Cc2ccccc2)c1=O)c1ccccc1`, the “hERG current change (%, negative = inhibition) at 10uM” value was -8%.
For `CCN(C(=O)COC(=O)c1ccccc1Nc1cccc(C)c1C)C1CCS(=O)(=O)C1` (stereo not drawn), the “hERG current change (%, negative = inhibition) at 10uM” value was 2.59%.
For `O=C(NNC(=O)C1COc2ccccc2O1)c1ccccc1` (stereo not drawn), the “hERG current change (%, negative = inhibition) at 10uM” value was -1.85%.
In the case of `CCOc1ccc(NC(=S)NCc2nc3ccccc3[nH]2)cc1`, the “hERG current change (%, negative = inhibition) at 10uM” value is reported as -74%.
With `Cc1cccc2sc(NC(=O)CN(C)S(=O)(=O)c3ccc(Br)s3)nc12` the “hERG current change (%, negative = inhibition) at 10uM” value was -2.49%.
For `CN(Cc1ccccc1)C(=O)c1nc2ccccn2c1CNCCn1cccn1`, the “hERG current change (%, negative = inhibition) at 10uM” value was -32.3%.
With `CC(Sc1nncn1C)C(=O)NCc1ccc2c(c1)OCO2` (stereo not drawn) the “hERG current change (%, negative = inhibition) at 10uM” value was 34.9%.
For `Fc1ccc(NC(=S)N2CCCC2)cc1Cl`, the “hERG current change (%, negative = inhibition) at 10uM” value was 8.95%.
In the case of `CC[C@H]1OC(=O)[C@H](C)[C@@H](O[C@H]2C[C@@](C)(OC)[C@@H](O)[C@H](C)O2)[C@H](C)[C@@H](O[C@@H]2O[C@H](C)C[C@H](N(C)C)[C@H]2O)[C@](C)(O)C[C@@H](C)CN(C)[C@H](C)[C@@H](O)[C@]1(C)O`, the “hERG current change (%, negative = inhibition) at 10uM” value is reported as 1.55%.
`CCn1cc(C2=NOC(C(=O)Nc3ccccc3C(=O)OC)C2)c(C)n1` (stereo not drawn) was tested, and the “hERG current change (%, negative = inhibition) at 10uM” value was -3.86%.
With `NS(=O)(=O)c1ccc(NCCCn2ccnc2)c([N+](=O)[O-])c1` the “hERG current change (%, negative = inhibition) at 10uM” value was 8.43%.
In the case of `CCOc1ccc(CNC(=O)c2ccc(Sc3ccc(C)cc3)c(NC(C)=O)c2)cc1OC`, the “hERG current change (%, negative = inhibition) at 10uM” value is reported as -21.5%.
With `COc1ccc(NCc2nn(CC(=O)c3ccc(Br)cc3)c3[n+]2CCCCC3)cc1.[Br-]` the “hERG current change (%, negative = inhibition) at 10uM” value was 10.1%.
With `Cc1ccc(C(=O)NCCN2CCNC2=O)cc1` the “hERG current change (%, negative = inhibition) at 10uM” value was 12.9%.
With `COc1ccc(Cn2c(=O)oc3ccc(C)cc32)cc1` the “hERG current change (%, negative = inhibition) at 10uM” value was 1.22%.
For `CC(=O)c1ccc(N2CCN(c3ccc(S(=O)(=O)NCCN(C)C)cc3[N+](=O)[O-])CC2)cc1`, the “hERG current change (%, negative = inhibition) at 10uM” value was -23.2%.
`O=C(CN1C(=O)CSc2ccc(S(=O)(=O)N3CCOCC3)cc21)NCCCN1CCc2ccccc2C1` was tested, and the “hERG current change (%, negative = inhibition) at 10uM” value was -66.3%.
With `COc1ccc(CNC(=O)C(c2cccs2)N(C(=O)c2csnn2)C2CC2)cc1` (stereo not drawn) the “hERG current change (%, negative = inhibition) at 10uM” value was -12.2%.
`CCCCOc1ccc(C(=O)N/C(=C/C=C/c2ccccc2)C(=O)NCCCO)cc1` was tested, and the “hERG current change (%, negative = inhibition) at 10uM” value was -28.7%.
`C/C(=N\NC(=O)CN1CCN(S(=O)(=O)c2ccc(C)cc2)CC1)c1cccnc1` was tested, and the “hERG current change (%, negative = inhibition) at 10uM” value was -46.9%.
In the case of `CCN1CCN(C(=S)c2ccc(OC)cc2)CC1`, the “hERG current change (%, negative = inhibition) at 10uM” value is reported as -64.8%.
With `CCOc1ccc(-c2cc(CCCC(=O)NCc3cccnc3)no2)cc1` the “hERG current change (%, negative = inhibition) at 10uM” value was -35%.
`COc1ccc(C(=O)N/C(=C/c2ccco2)C(=O)NCc2ccco2)cc1` was tested, and the “hERG current change (%, negative = inhibition) at 10uM” value was -30.1%.
For `COc1ccc(CCN(C)C(=S)Nc2ccc(SC(F)F)cc2)cc1OC`, the “hERG current change (%, negative = inhibition) at 10uM” value was -74.7%.
In the case of `CC1CCCCN1C(=O)CN1CCC(c2nc3ccc(Cl)cc3[nH]2)CC1` (stereo not drawn), the “hERG current change (%, negative = inhibition) at 10uM” value is reported as -60.2%.
With `CN1CCN(C(=O)C2CCCN(c3ncnc4c3nc3n4CCCCC3)C2)CC1` (stereo not drawn) the “hERG current change (%, negative = inhibition) at 10uM” value was 1.36%.
`CN(CCCC(=O)NC1CC(C)(C)NC(C)(C)C1)S(=O)(=O)c1ccc([N+](=O)[O-])cc1` was tested, and the “hERG current change (%, negative = inhibition) at 10uM” value was 12.5%.
